Reference: PubChem BioAssay AID382 (SGCOxCompounds, 2006)
Activity calls are given as the source filed them. No rule for the calls is given here.

The molecules below were run against Dual specificity protein kinase CLK1 (Homo sapiens) (UniProt P49759) (assay: ligand-induced CLK1 melting temperature shift – biophysical, recombinant human kinase, DSF (AID 382)). Details: Recombinant CLK1, thermal shift (DSF), at 10 µM, protein 1.7 µM, buffer 10 mM HEPES, pH 7.5, NaCl 150 mM, with 50 µM L-Arg/L-Glu (1:1), active compounds read high.
Dual specificity protein kinase CLK1 (Homo sapiens), sequence (P49759 whole entry, looked up): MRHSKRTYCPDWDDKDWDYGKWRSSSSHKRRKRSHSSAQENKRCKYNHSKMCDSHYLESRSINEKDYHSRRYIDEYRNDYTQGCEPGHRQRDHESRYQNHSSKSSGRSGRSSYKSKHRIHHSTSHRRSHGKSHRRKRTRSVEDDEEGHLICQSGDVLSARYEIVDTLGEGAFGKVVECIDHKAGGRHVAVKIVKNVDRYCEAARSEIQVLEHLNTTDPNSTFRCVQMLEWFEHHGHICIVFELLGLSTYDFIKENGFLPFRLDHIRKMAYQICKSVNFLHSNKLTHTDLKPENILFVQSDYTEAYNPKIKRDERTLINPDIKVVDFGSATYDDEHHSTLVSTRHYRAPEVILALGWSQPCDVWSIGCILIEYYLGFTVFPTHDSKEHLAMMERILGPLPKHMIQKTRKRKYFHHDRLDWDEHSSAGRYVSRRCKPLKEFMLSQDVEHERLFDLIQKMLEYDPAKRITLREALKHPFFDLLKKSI

Tm shift, active:
COc1ccc(Nc2nc(N)c(C(=O)c3ccc(Cl)cc3)s2)cc1 4.4 Celsius, Nc1nc(Nc2cccc(Cl)c2)sc1C(=O)c1ccc(F)cc1 4 Celsius, Nc1nc(Nc2ccc(F)cc2)sc1C(=O)c1ccccc1 3.3 Celsius

Same assay, conditions: Recombinant CLK1, thermal shift (DSF), at 10 µM, protein 2 µM, buffer 10 mM HEPES, NaCl 150 mM, active compounds read high

Tm shift, active:
O=c1c(O)c(-c2ccc(O)cc2)oc2cc(O)cc(O)c12 5.97 Celsius, O=Nc1c(-c2c(O)[nH]c3ccccc23)[nH]c2ccccc12 3.59 Celsius, O=c1cc(-c2ccccc2)oc2cc(O)c(O)c(O)c12 4.05 Celsius, COc1cc(C2Oc3cc(O)cc(O)c3C(=O)C2=O)ccc1O (centres undefined) 6.14 Celsius, Brc1c(Br)c(Br)c2n[nH]nc2c1Br 3.97 Celsius, COc1cc(/C=C/C(=O)CC(=O)/C=C/c2ccc(O)c(OC)c2)ccc1O 9.16 Celsius
